# KB-V1 MDR tox: kills drug-selected multidrug resistant KB-V1 cells; KB-V1 MDR cells viability, CellTiter-Glo, 72 h; Potency, µM (top dose mostly 46.1 µM), actives largely listed as cytotoxic; actives 3.4% (n = 400,000); AID 1347076; also: % is scaled to controls: 0 for no effect and ±100 for the full control effect; nearly all actives have a fitted effect of over 60% in size
#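 Following 72 h at 37 degrees C with compound, KB-V1 cell viability was read by CellTiter-Glo luminescence, medium being phenol-red-free DMEM plus 10% FBS; concentration-response parameters came from normalized, curve-fitted qHTS data.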
# KB-3-1 tox: KB-3-1 parental cell cytotoxicity. KB-3-1 viability, CellTiter-Glo ATP luminescence, 72 h. Potency, µM (top dose mostly 46.1 µM), actives largely listed as cytotoxic. actives 1.4% (n = 400,000). AID 1347075; also: % is scaled to controls: 0 for no effect and ±100 for the full control effect; nearly all actives have a fitted effect of over 60% in size
#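 Screening of KB-3-1 cells (DMEM, 10% FBS, phenol-red free) ran from lowest to highest compound concentration; after 72 h at 37 °C viability was read luminescently and curves fitted.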
# MCF10A rereplic: induces DNA re-replication in MCF 10a normal breast cells; MCF 10A DNA re-replication, Hoechst nuclear intensity, 48 h; actives 2.9% (n = 350,000); Potency, µM (doses to about 46.1 µM), for inactives: top-dose activity, positive = re-replication, actives largely listed as activators; also: % of control where 0% means no effect; nearly all actives have a fitted effect of over 50% in size
# SW480 rerep: induces DNA re-replication in SW480 colon adenocarcinoma cells; SW480 DNA re-replication, Hoechst DNA content imaging, 48 h; Potency, µM (top dose mostly 46.1 µM), for inactives: top-dose re-replication activation, usual class: activators; actives 1.8% (n = 340,000); also: % of control where 0% means no effect; nearly all actives have a fitted effect of over 55% in size
#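 250 cells/well; 23 nL cpd via pin tool; 48 hr, 37 C, 5% CO2; Hoechst 40 min; imager read of total nuclear intensity, ex 405/em 500-530 nm.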
# HT1080-NT tox: kills 2HG-producing HT-1080-NT fibrosarcoma cells. actives 1.6% (n = 360,000). HT-1080-NT fibrosarcoma viability, CellTiter-Glo ATP luminescence, 48 h. Potency, µM (highest dose often 46.1 µM), for the others: at the top dose activity, negative = less viability, actives largely listed as cytotoxic;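 also: NT is the 2HG producing partner of a matched IDH1 knockdown line; 0% = DMSO-treated cells and -100% = media-only wells without cells; nearly all actives have a fitted effect of over 55% in size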
#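 A 48-hour cytotoxicity screen used HT-1080-NT cells plated 2 hours before compound delivery. ATP-based CellTiter-Glo luminescence measured viability, normalized to DMSO and no-cell controls.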
# HT1080 IDH1KD tx: HT-1080 IDH1 knockdown cell toxicity (counter line) | actives 2% (n = 360,000) | AID 686971 | HT-1080 IDH1 knockdown viability, ATP luminescence, 48 h | Potency, µM (titrated, usually from 46.1 µM), without a hit: at the top dose activity, negative = toxicity, most hits filed as cytotoxic;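 also: 0% = DMSO wells and -100% = cell-free medium wells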
#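 After a 2 h attachment period, IDH1KD HT-1080 cells took pin-transferred compound for 48 h at 37 °C; ATP-based luminescence after 10 min room-temperature reagent incubation reported viability.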
# * = called active by the depositor; i = inactive; ? = inconclusive; . = not tested or not shown; ! = not confirmed by another sample; [ ] = another dose, or the depositor's remark. Most compounds without a hit are left out; they make up all but 8% or so of the library. Calls follow the shape of the dose curve; as a rule, active = well fitted curve in the direction sought with a large enough effect; inconclusive = small, poorly fitted or top-dose-only effect, or another doubt; inactive = no such curve, though single readings can be large; an effect the other way counts as inactive or inconclusive. Potency is read from the fitted curve at half-maximal effect.
SMILES,KB-V1 MDR tox,KB-3-1 tox,MCF10A rereplic,SW480 rerep,HT1080-NT tox,HT1080 IDH1KD tx
Cc1ccc2nc(-c3cccc(NC(=O)c4ccc5c(c4)OCCO5)c3)oc2c1,i,?,18µM*,-2%,4%,5%
COc1c(Cl)cc(C(=O)Nc2ccccc2-c2ccccc2)cc1Cl,15µM*,21µM*,?,7%,0%,8%
Cc1ccccc1C(=O)N/N=C/c1ccc(Sc2ccccn2)o1,21µM*,i,-6%,0%,-9%,0%
NC(=NCCCCCCN=C(N)/N=C(\N)Nc1ccc(Cl)cc1)/N=C(\N)Nc1ccc(Cl)cc1,?,?,?,1.3µM*!,15µM*!,18µM*!
Cc1ccc(-n2c(C)nc3ncnc(-c4ccccc4)c32)cc1,?,i,13%,2%,-3%,-3%
COc1cc(/C=N/NC(=O)C(=O)/C=C2\NC3(CCCC3)Cc3ccccc32)ccc1O,?,i,10%,-3%,-18%,-25%
CCOc1ccc(NC(=O)CS(=O)CC(=O)N(CC(=O)NC(C)(C)C)C2CCCC2)cc1 (centres undefined),i,i,6%,0%,5%,6%
CC(=O)N1N=C(c2ccc(C)cc2)CC1c1ccco1 (centres undefined),i,i,?,-10%,-7%,-10%
CCOC(=O)c1cc2c(=O)n3ccccc3nc2n(C)c1=NC(=O)c1c(-c2c(F)cccc2Cl)noc1C,i,i,23µM*,1.3µM*,8%,2%
Cc1ccccc1NC(=S)N(C)Cc1cn(C)c2ccccc12,18µM*,i,1%,0%,-1%,5%
CCC(C)NCC(=O)Nc1cc(S(=O)(=O)N(CC)c2ccccc2)ccc1Cl (centres undefined),i,?,26%,13%,-20%,-12%
S=C(Nc1ccccc1)N1CCN(C/C=C/c2ccccc2)CC1,i,i,1%,-10%,-2%,-10%
CCCC1=C(C(=O)OCC)C(c2ccc(F)cc2)n2ncnc2N1 (centres undefined),i,i,11%,5%,5%,3%
Cc1cc(C)cc(C(=O)N2CCC(CCC(=O)NC3CC3)CC2)c1,i,i,1%,0%,1%,-1%
COCc1cc(CN2CCN(C)CC2)c(O)c2ncccc12,3.7µM*,?,?,?,?,?
CCOc1cc(/C=N/O)ccc1OCc1ccc([N+](=O)[O-])cc1,i,i,13%,10%,-10%,-11%
COc1ccc(/C=N/Nc2cc(C)nc3ccccc23)cc1,?,15µM*,1.6µM*,4.1µM*,18µM*,?
COc1ccc(C)cc1S(=O)(=O)N1CCCCCC1,i,i,?,10%,6%,2%
COc1ccccc1-c1cnc(C(O)c2ccc(Cl)c(Cl)c2)[nH]1 (centres undefined),23µM*,?,.,.,-27%,?
NS(=O)(=O)c1ccc(N/N=C2/CCCCC2C2CCCCC2)c([N+](=O)[O-])c1 (centres undefined),i,?,12µM*,?,18µM*,?
O=C(c1ccccc1F)N1CCCC(c2ccccc2)C1 (centres undefined),23µM*,i,6%,1%,15%,11%
Cc1cccc(-c2onc3ccc(C4(C)OCCO4)cc23)c1,i,i,3%,9%,-9%,-7%
Cc1ccnc(SCCn2c(N3CCC(C)CC3)nc3c2c(=O)n(C)c(=O)n3C)n1,i,i,0%,-3%,-1%[9.24 µM],4%
Fc1ccc2[nH]c3c(N4CCc5ccccc5C4)ncnc3c2c1,6.5µM*,?,?,-14%,10µM*,2.6µM*
O=C(Nc1cccc(NC(=O)c2cccs2)c1)c1ccc([N+](=O)[O-])o1,?,16µM*,19%,?,10µM*,23µM*
